Screening results deposited in PubChem by National Center for Advancing Translational Sciences (NCATS).
AmpC no deterg: AmpC beta-lactamase inhibition without detergent; Potency, µM (series often up to 57.1 µM), for the others: at the top dose activity change, negative = inhibition, usual class: inhibitors; AID 485341; P00811; hit rate 0.52% among 330,000; AmpC nitrocefin hydrolysis, absorbance 480 nm, 0.0001% Triton;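 note: potency is the fitted concentration of half-maximal effect; plate controls were no compound for no effect and no enzyme for full effect; nearly all actives have a fitted effect of over 20% in size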
Target sequence (P00811 whole entry, looked up): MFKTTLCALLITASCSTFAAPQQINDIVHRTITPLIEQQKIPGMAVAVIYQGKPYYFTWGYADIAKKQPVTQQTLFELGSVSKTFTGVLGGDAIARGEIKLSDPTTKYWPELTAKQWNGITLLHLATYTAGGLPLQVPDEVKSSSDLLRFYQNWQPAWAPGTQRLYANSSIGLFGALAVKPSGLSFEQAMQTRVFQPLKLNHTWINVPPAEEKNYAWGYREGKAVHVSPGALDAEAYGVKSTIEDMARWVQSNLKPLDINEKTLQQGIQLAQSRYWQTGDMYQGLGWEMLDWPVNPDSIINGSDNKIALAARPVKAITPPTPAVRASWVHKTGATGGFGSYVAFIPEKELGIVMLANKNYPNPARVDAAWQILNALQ
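20 mM phosphate pH 7.0 + 0.01% (detergent screen) or 0.0001% Triton X-100; 5.3 nM AmpC reagent; cpd preinc 15 min RT; nitrocefin (800 uM stock) to start; A480 q20 s × 4 min; Activity was normalised to no-enzyme and no-compound control wells.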
CHX counter: affects cycloheximide protein synthesis inhibition readout, counter-screen. cell reporter, cycloheximide protein synthesis inhibition counterscreen. max response, %. hit rate 12% among 300,000. AID 2314; in the data active = max response mostly above about 13%, no sharp cut-off; inactive = mostly below about 14%; note: read at 38.3 µM for the half of the compounds with a filed dose; 0% is about no effect
Shiga inhibitor: Shiga toxin inhibition; Vero cells, Shiga toxin protein synthesis inhibition reporter; inhibition, % at 38.7 µM; hit rate 9.2% among 290,000; AID 2315; in the data active = inhibition mostly above about 28%, no sharp cut-off; inactive = mostly below about 43%; note: 0% is about no effect
AmpC inh detg: inhibitors of E. coli AmpC beta-lactamase with detergent; AmpC hydrolysis of nitrocefin, absorbance 480 nm, 0.01% Triton; hit rate 0.041% among 370,000; Potency, µM (titrated, usually from 114 µM), without a hit: top-dose activity change, negative = inhibition, usual class: inhibitors;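 note: potency is the fitted concentration of half-maximal effect; 0% = no-compound wells and -100% = no-enzyme wells; nearly all actives have a fitted effect of over 25% in size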
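20 mM phosphate pH 7.0 + 0.01% (detergent screen) or 0.0001% Triton X-100; 5.3 nM AmpC reagent; cpd preinc 15 min RT; nitrocefin (800 uM stock) to start; A480 q20 s × 4 min; Activity was normalised to no-enzyme and no-compound control wells.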
NS1 inh: inhibitors of influenza NS1 protein function. Potency, µM (doses to about 46.1 µM), without a hit: top-dose activity, positive = more growth. hit rate 0.4% among 270,000. AID 2326; calls by dose curve; note: potency is the fitted concentration of half-maximal effect; actives are rising curves; nearly all actives have a fitted effect of over 50% in size
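A cell-based growth assay was used: compounds that relieve NS1-induced slow growth of budding yeast raise OD600. Assay medium was yeast nitrogen base with ammonium sulphate and -URA supplement, pH 6.0, with 2% galactose.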
Active calls of the source: *; ? = inconclusive; nt = no result shown; + = active, no number; [ ] = dose if it differs, or a comment. Shown is part of a subset that was picked to be rich in hits. Unless noted, calls come from the whole dose curve; as a rule, active = well fitted curve in the direction sought with a large enough effect; inconclusive = small, poorly fitted or top-dose-only effect, or another doubt; inactive = no such curve, though single readings can be large; an effect the other way counts as inactive or inconclusive.

SMILES	AmpC no deterg	CHX counter	Shiga inhibitor	AmpC inh detg	NS1 inh
Cn1ccnc1SCC(=O)c1cccc(Br)c1	-34.3%	27.3*	59.9	?	6.4%
CC(C)NC(=O)c1ccc2c(c1)N(CC(=O)N1CCCCC1)C(=O)C(C)(C)O2	-7.1%	-5.4	2.9	-14.8%	1.5%
COc1cccc(-c2ccc3c(N)c(C(=O)NC4CC4)sc3n2)c1	7.8%	36.5*	103.5*	2.4%	-11.3%
C/C(=C\C(=O)c1ccccc1)NNC(=O)c1ccc(Cl)cc1	-22.3%	22.4*	nt	?	-16.0%
COc1cc(OC)c(C(=O)Nc2cccnc2)cc1OC	-12.3%	-2.4	19.0	-12.0%	-7.8%
CCCCOc1ccc(-c2nnn(CC(=O)NCCc3c[nH]c4ccccc34)n2)cc1	0.282µM*	14.6*	25.1	0.3%	15.6%
Cc1ccccc1NC(=O)c1ccc(N(Cc2ccccc2)S(C)(=O)=O)cc1	nt	nt	nt	13.8%	nt
CCOc1ccc(N(CC(=O)Nc2ccccc2Cl)S(C)(=O)=O)cc1	44.0%	28.1*	74.1*	1.7%	-5.8%
Fc1ccc(CSc2ccc(-c3cccs3)nn2)cc1	-19.8%	29.8*	38.1	-7.0%	-4.4%
Cc1ccc(Nc2nc(-c3ccc(C)cc3)c(CC(=O)O)s2)cc1	-29.6%	14.1*	79.1	-1.4%	4.2%
CC(C)Oc1ccc(OCCNC2CCCC2)cc1	-14.2%	19.0	73.7*	-4.6%	7.4%
COC(=O)C(C)n1cnc2c(nnn2-c2ccc(OC)cc2)c1=O (stereo not given)	-11.0%	-1.3	-24.7	?	7.2%
N[C@@H](COC(c1cccc(F)c1)c1ccccc1OCc1ccccc1)C(=O)O (stereo not given in full)	nt	-8.1	-5.8	nt	nt
O=[N+]([O-])c1ccccc1CN1CC=C(c2ccc(F)cc2)CC1	-17.9%	17.1*	22.8*	-8.8%	-4.3%
O=C(CSc1ccc(-c2ccccn2)nn1)NC1CCCC1	-5.5%	14.9	24.9	6.7%	nt
COc1ccc(OCC2CCNCC2)cc1	-11.0%	32.9*	38.7*	-4.0%	6.4%
CCc1ccc(CNC(=O)c2ccc(OC3CCN(C(C)=O)CC3)c(OC)c2)nc1	0.1%	-6.6	-16.0	-4.9%	11.7%
CN1CCN(C(=O)c2cc3cc(F)ccc3[nH]2)CC1	-11.0%	15.8	-7.1	-2.4%	0.1%
Cc1ccc(S(=O)(=O)CCC(=O)OCC(=O)NC(C)c2ccc(F)cc2)cc1 (stereo not given)	46.8%	nt	nt	-1.2%	nt
O=C(O)C[C@H]1OCC=C2CN3CC[C@]45c6ccccc6N[C@@H]4[C@H]1[C@H]2C[C@H]35	nt	nt	nt	nt	-5.8%
CCOC(=O)c1sc(Nc2ccccc2Cl)nc1C	-31.6%	41.7*	87.6*	4.4%	-38.6%
COc1ccccc1NC(=O)Cn1c(=O)n(-c2ccc(C)cc2)c(=O)c2c1cnn2C	nt	nt	nt	6.0%	nt
O=C(NCc1cccnc1)c1noc2c1CCCCC2	-8.7%	3.5	55.2	?	-8.2%
COc1ccc(CC(NC(C)=O)C(=O)N2CCN(C(=O)Nc3ccc(Cl)cc3)CC2)cc1OC (stereo not given)	141.2%	14.4*	43.8	0.1%	-70.9%
COc1ccc(CCNc2ncnc3cc(OC)c(OC)cc23)cc1OC	-1.5%	-1.7	-13.1	-9.6%	4.5%
SMILES	AmpC no deterg	CHX counter	Shiga inhibitor	AmpC inh detg	NS1 inh
COc1ccc(C(=O)/C=C/c2ccc(O)cc2)cc1	-34.9%	36.6*	87.0*	8.1%	-33.7%
Oc1ccc(N=Nc2ccc3c(c2)OCO3)c2ccccc12	-17.1%	58.0*	77.9*	1.8%	-4.2%
COc1cc(/C=N/NC(=O)CN2CCOCC2)ccc1OCc1ccccc1	22.7%	17.1	16.3	?	-28.1%
Cc1nn(C)c(C)c1CNC(=O)Nc1cccc(Cl)c1	1.2%	56.9*	113.6*	1.4%	nt
CCCCOC(=O)Nc1ccc(N(C)C)cc1	-18.9%	79.9*	115.9*	-2.2%	17.5%
O=C(C[n+]1cn(C(F)F)c2ccccc21)c1ccc(Br)cc1	-29.1%	28.4*	62.4*	-8.3%	-36.7%
Oc1ccc(-c2csc(-c3cccnc3)n2)c(O)c1	-7.5%	34.7*	111.2*	-21.1%	nt
CCC(=O)Nc1ccc2c(c1)C(=O)c1ccccc1C2=O	7.1%	36.1*	75.8*	0.7%	-80.2%
O=C(COC(=O)c1c2c(nc3ccccc13)CCCCC2)c1ccc(Cl)s1	0.0%	8.7	78.5*	-6.6%	3.7%
CN1C[C@H](C(=O)N[C@@]2(C)O[C@@]3(O)[C@H]4CCCN4C(=O)[C@@H](Cc4ccccc4)N3C2=O)C=C2c3cccc4[nH]cc(c34)C[C@@H]21	nt	nt	nt	nt	15.6%
COc1ccc(NC(=O)c2ccco2)cc1NC(=O)c1cccc(C)c1OC	nt	nt	nt	3.3%	nt
Cc1ccc(COC(=O)NCc2cccnc2)cc1	-7.5%	-1.6	-1.5	?	8.9%
O=C(CNC(=O)[C@@H]1Cc2ccccc2CN1)NC1CCCC1	-14.0%	24.3*	53.0	-4.9%	-10.1%
O=C(CC1SC(=NCCc2ccccc2)N(/N=C/c2cccs2)C1=O)Nc1ccc(Cl)cc1 (stereo not given)	-11.7%	12.9*	20.8	1.5%	1.4%
O=C(Cc1ccccc1)Nc1sc2c(c1C(=O)Nc1cccc(Cl)c1)CCCC2	nt	16.3	19.9	nt	nt
COc1ccc(S(=O)(=O)Nc2cccc(-c3ccc(N4CCC(C)CC4)nn3)c2)c(OC)c1	nt	nt	nt	9.4%	nt
Cc1ccc(NC(=O)c2sc3nc[nH]c(=O)c3c2C)cc1C	nt	nt	nt	1.5%	nt
COc1ccc(NC(=S)Nc2cccc(C(C)=O)c2)cc1OC	-5.2%[2.29 µM]	13.6	17.5	3.9%	5.0%
COc1cccc(C(=O)NCC(c2ccc(N(C)C)cc2)N2CCc3ccccc32)c1 (stereo not given)	nt	nt	nt	25.4%	nt
Cc1ccc(/C(O)=C2/C(=O)C(=O)N(CCN3CCOCC3)C2c2cccs2)cc1 (stereo not given)	-13.0%	10.6*	19.8	-14.2%	3.6%
Cc1cc2c(s1)c1cnn(Cc3cccc(F)c3)c(=O)c1n2C	nt	-6.4	-1.8	nt	nt
Nc1ncnc2c1ncn2[C@H]1O[C@@H](C(=O)OCCO)[C@@H](O)[C@H]1O	nt	nt	nt	nt	-3.1%
COc1ccccc1N(CC(=O)NCc1ccc2c(c1)OCO2)C(=O)CCC(=O)Nc1nccs1	-5.7%	-3.3	-4.1	4.5%	-12.5%
COc1ccc(CC(=O)Nc2nc(C)cs2)cc1S(=O)(=O)N1CCOCC1	-8.9%	nt	nt	10.9%	nt
c1ccc2c(SCc3cn4cccnc4n3)ncnc2c1	-11.7%	7.6	13.1	?	-11.7%
SMILES	AmpC no deterg	CHX counter	Shiga inhibitor	AmpC inh detg	NS1 inh
O=C(Nc1nc2ccc(F)cc2s1)Oc1ccccc1	76.1%	8.6	33.9	-13.5%	-9.0%
CN(C(=O)Cn1cnc2onc(-c3ccc(F)cc3)c2c1=O)c1ccccc1Cl	nt	nt	nt	-2.3%	nt
O=C(NC1CCCCC1)c1cc(-c2ccccc2Cl)on1	-22.2%	44.6*	137.4*	1.5%	-29.3%
CCCOC(=O)c1ccc(NC(=O)c2ccccc2[N+](=O)[O-])cc1	-6.8%	37.7*	91.4*	1.9%	-1.5%
COc1cc(/C=C/C(=O)NC(=O)c2ccccc2O)ccc1OC(C)=O	-42.8%	32.7*	69.9*	?	9.6%
COc1ccc(-n2c(=O)c3ccc(C(=O)NCc4ccc(C)cc4)cc3n(Cc3cccc(Cl)c3)c2=O)cc1	nt	nt	nt	4.1%	nt
O=C(Nc1ccc(N2CCCC2)c(Cl)c1)c1ccco1	-6.0%	31.9*	92.3*	?	-47.8%
CC(/C=N/NC(=O)Cc1cccs1)=C\c1ccco1	-43.7%	41.1*	36.8	?	-6.6%
Cc1nc2ccccc2c(=O)n1/N=C/c1cccnc1	-14.5%	2.3	-11.3	-15.1%	-2.5%
O=C(NN=C1CCCCCC1)c1cccs1	-27.5%	61.4*	92.1*	?	-10.5%
